Records with an inconclusive call do not appear. Calls of active or inactive are those of the source. Calls come from the whole dose curve; as a rule, active = well fitted curve in the direction sought with a large enough effect; inconclusive = small, poorly fitted or top-dose-only effect, or another doubt; inactive = no such curve, though single readings can be large; an effect the other way counts as inactive or inconclusive. Where a SMILES comes first, the peptide text is derived from it. Bridges are numbered along the chain shown (N, C = ends). [ ]: non-standard residue; d: D form. hArg = N=C(N)NCCCC[C@H](N)C(=O)O; Mpa = O=C(O)CCS

Test [1] is described as follows: qHTS assay for measurement of the activity of small molecule inhibitors on Zika virus induced Caspase-3 activity in human iPSC derived neural progenitor cells (hNPCs) (AID 1224857). Note: nearly all actives have a fitted effect of over 65% in size. The method in brief:
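After overnight (16–20 h) culture at 350 cells/well, hNPCs get compound, then ZIKV 2 FFU/cell one hour later. Six hours on, Caspase-Glo 3/7 is added and luminescence measured.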
(In general: In qHTS, concentration-response curves come from the screen itself.)

The nature of test [2]: qHTS assay for measurement of the activity of small molecule inhibitors on Zika virus induced Caspase-3 activity in human astrocytoma cells (AID 1224859). The method in brief: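 Inhibition of Zika-induced caspase-3/7 activity: SNB-19 cells, 1 h compound pretreatment, ZIKV 2 FFU/cell for 6 h at 37 C, Caspase-Glo luminescence read-out.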
A short description of test [3]: qHTS assay to identify small molecule inhibitors of chordoma cells - UCH-1 (AID 1259355). Note: nearly all actives have a fitted effect of over 55% in size. Summed up:
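Screening used approved and investigational drugs in 15-point titration against 800 seeded cells per well. A fixed combination of auranofin with camptothecin, doxorubicin, rubitecan and topotecan followed compound addition, and growth was scored by CellTiter-Glo after 48hr.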

Consider `Nc1c2c(nc3c1CCC3)CCCC2`, for which the result in test [1], in test [2] and in test [3] was inactive.
In the case of `Cc1cccc(Nc2ccccc2C(=O)O)c1C`, the outcome in test [1], in test [2] and in test [3] was inactive.
With `C=CCSCC1Nc2cc(Cl)c(S(N)(=O)=O)cc2S(=O)(=O)N1` (configuration not stated), the call in test [1], in test [2] and in test [3] was inactive.
`O=C(NCCCN1CCOCC1)c1ccc(Cl)cc1`: the compound was classed as inactive in test [2] and in test [3].
Take `OC(CCN1CCCC1)(c1ccccc1)C1CCCCC1` (configuration not stated): the compound was classed as inactive in test [2] and in test [3].
In the case of `NC(=O)CC[C@@H](N)C(=O)O`, the compound was called inactive in test [2] and in test [3].
For `CC1(C)S[C@@H]2[C@H](NC(=O)C(C(=O)O)c3ccccc3)C(=O)N2[C@H]1C(=O)O` (some centres not stated), the compound was classed as inactive in test [2] and in test [3].
With `CCS(=O)(=O)CCn1c([N+](=O)[O-])cnc1C`, the compound was called inactive in test [2] and in test [3].
In the case of `CN[C@@H]1[C@H](O)[C@H](NC)[C@H]2O[C@@]3(O)C(=O)C[C@@H](C)O[C@H]3O[C@@H]2[C@H]1O`, the result in test [2] and in test [3] was inactive.
For the compound `CC(=O)Nc1ccccc1`, the outcome in test [2] and in test [3] was inactive.
Take `CCOC(N)=O`: the compound was classed as inactive in test [2] and in test [3].
As to `Cc1ccc(S(=O)(=O)NC(=O)NC2CCCCC2)cc1`, the compound was called inactive in test [2] and in test [3].
In the case of `NNC(=O)CP(=O)(c1ccccc1)c1ccccc1`, the compound was classed as inactive in test [2] and in test [3].
Turning to `O=C(NCC(O)CO)c1c(I)c(C(=O)NCC(O)CO)c(I)c(N(CCO)C(=O)CO)c1I` (configuration not stated), the call in test [2] and in test [3] was inactive.
Regarding `CCOC(=O)[C@H](CCc1ccccc1)N[C@@H](C)C(=O)N1CCC[C@H]1C(=O)O`, the outcome in test [2] and in test [3] was inactive.
Take `CCCCCC(C)N` (configuration not stated): the outcome in test [2] and in test [3] was inactive.
Take `CCCCCCCCCCCCCCCCCCO`: the compound was called inactive in test [2] and in test [3].
As for `O=C(O)CCCCC1CCSS1` (configuration not stated), the call in test [2] and in test [3] was inactive.
On to `CC1CC(OC(=O)c2ccccc2O)CC(C)(C)C1` (configuration not stated), for which the outcome in test [2] and in test [3] was inactive.
For the compound `O=C(O)CCCc1ccccc1`, the outcome in test [2] and in test [3] was inactive.
On to `Cc1cc(=O)[nH]c(=S)[nH]1`, for which the compound was classed as inactive in test [2] and in test [3].
Turning to `COc1ccccc1OCC(O)CO` (configuration not stated), the compound was classed as inactive in test [2] and in test [3].
Consider `Cc1cc(C)c(NC(=O)CN(CC(=O)O)CC(=O)O)c(C)c1Br`, for which the call in test [2] and in test [3] was inactive.
`COc1ccc(C(=O)NCc2ccc(OCCN(C)C)cc2)cc1OC`: the outcome in test [2] and in test [3] was inactive.
In the case of `Cc1cc(NC(=O)C2=C(O)c3ccccc3S(=O)(=O)N2C)no1`, the call in test [2] and in test [3] was inactive.
With `Cc1c(NC(=O)c2cccnc2)c(=O)n(-c2ccccc2)n1C`, the compound was called inactive in test [2] and in test [3].
As to `C=CCOc1ccccc1OCC(O)CNC(C)C` (configuration not stated), the compound was called inactive in test [2] and in test [3].
As for `O=C1c2ccccc2C(=O)C1c1ccc(Br)cc1`, the outcome in test [2] and in test [3] was inactive.
For the compound `CNCc1ccccc1`, the outcome in test [2] and in test [3] was inactive.
Regarding `CC(C(=O)O)c1ccc2c(c1)Cc1cccnc1O2` (configuration not stated), the compound was classed as inactive in test [2] and in test [3].
For `C/C=C/C(=O)N(CC)c1ccccc1C`, the result in test [2] and in test [3] was inactive.
For `CCCCOC(=O)c1ccc(N)cc1`, the compound was called inactive in test [2] and in test [3].
Turning to `O=C(NCN1CCOCC1)c1cnccn1`, the compound was called inactive in test [2] and in test [3].
On to `COc1ccccc1Oc1c(NS(=O)(=O)c2ccc(C(C)(C)C)cc2)nc(-c2ncccn2)nc1OCCO`, for which the compound was called inactive in test [2] and in test [3].
For the compound `FC(F)(F)C(Cl)Br` (configuration not stated), the compound was classed as inactive in test [2] and in test [3].
For `CCCNC(C)C(=O)Nc1c(C)csc1C(=O)OC` (configuration not stated), the compound was called inactive in test [2] and in test [3].
`CC(C)C[C@@H](N)C(=O)O`: the call in test [2] and in test [3] was inactive.
Regarding `NC(=O)[C@@H]1CSSCCC(=O)N[C@@H](CCCCN=C(N)N)C(=O)NCC(=O)N[C@@H](CC(=O)O)C(=O)N[C@@H](Cc2c[nH]c3ccccc23)C(=O)N2CCC[C@H]2C(=O)N1` ([Mpa][hArg]GDWPC-NH2; disulfide 1-7), the compound was classed as inactive in test [2] and in test [3].
On to `COc1ccc(-c2cc(=O)c3c(O)cc(O[C@@H]4O[C@H](CO[C@@H]5O[C@@H](C)[C@H](O)[C@@H](O)[C@H]5O)[C@@H](O)[C@H](O)[C@H]4O)cc3o2)cc1O`, for which the outcome in test [2] and in test [3] was inactive.
For `CCCCCCCCCCCCCCCCN`, the outcome in test [2] and in test [3] was inactive.
Consider `CC1(C)S[C@@H]2[C@H](N=CN3CCCCCC3)C(=O)N2[C@H]1C(=O)O`, for which the compound was classed as inactive in test [2] and in test [3].
Turning to `CC(CN(C)C)C(C)(O)Cc1ccc(Cl)cc1` (configuration not stated), the compound was classed as inactive in test [2] and in test [3].

For the origin of these results see PubChem BioAssay (NCATS).
